PKM2 activator = increases activity of human pyruvate kinase M2; 0.34% of 260,000 active; purified PKM2, Kinase-Glo ATP luminescence, activation; response scale: 0% is enzyme alone, no compound; AID 1631; P14618; Potency, µM (highest dose often 57.5 µM), for inactives: at the highest dose activation, actives largely listed as activators; note: potency is the fitted concentration of half-maximal effect; % is set by controls: 0 for no effect and ±100 for the full control effect; nearly all actives have a fitted effect of over 55% in size
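ATP formation by purified human PK-M2, quantified via coupled luciferase luminescence after 1 h at room temperature with 0.1 mM ADP and 0.5 mM PEP final.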
B2AR arrestin = beta2AR (human) beta-arrestin recruitment activity | P07550 | beta-arrestin recruitment to beta2AR, cell-based reporter | Potency, µM (series often up to 46.1 µM), inactives show top-dose activation, hits mostly activators | 0.02% of 330,000 active;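 note: potency is the fitted concentration of half-maximal effect; 0% = DMSO controls and full agonism = EC100 isoproterenol or metaproterenol; nearly all actives have a fitted effect of over 65% in size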
Target sequence (P07550 whole entry, looked up): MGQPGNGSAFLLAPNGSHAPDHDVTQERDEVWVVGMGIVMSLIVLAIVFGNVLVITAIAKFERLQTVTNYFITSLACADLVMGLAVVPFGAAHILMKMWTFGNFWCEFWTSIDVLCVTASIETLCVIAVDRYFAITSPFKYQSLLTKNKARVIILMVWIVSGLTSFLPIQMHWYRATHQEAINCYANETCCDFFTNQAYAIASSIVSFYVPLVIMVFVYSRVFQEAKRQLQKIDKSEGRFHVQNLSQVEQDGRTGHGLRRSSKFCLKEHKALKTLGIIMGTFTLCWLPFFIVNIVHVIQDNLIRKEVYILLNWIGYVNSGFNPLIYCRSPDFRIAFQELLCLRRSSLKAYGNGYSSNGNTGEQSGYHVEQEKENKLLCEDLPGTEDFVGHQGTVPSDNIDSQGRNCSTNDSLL
Epigenetic reg = derepresses silenced GFP reporter in murine cells; murine LDR cells, GFP reporter derepression, 30 h; Potency, µM (titrated, usually from 53.9 µM), without a hit: at the top dose GFP activation, hits mostly activators; 0.2% of 280,000 active; AID 1865; note: potency is the fitted concentration of half-maximal effect; % of control where 0% means no effect; nearly all actives have a fitted effect of over 60% in size
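Reporter derepression read as number of fluorescent GFP-positive objects, 20-120 um in size, counted by laser-scanning cytometer. Mouse LDR line with an epigenetically silenced CMV-GFP locus; compound incubation 30 h, 37 C.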
PINK1 expr mod = modulators of PINK1 expression; 0.2% of 410,000 active; Potency, µM (doses to about 76.6 µM), for the others: at the top dose activation (PINK1 increase), hits mostly activators; AID 624263; PINK1 immunofluorescence, high-content cytometry, 24 h; active = well fitted activation curve with a large enough effect; inconclusive = small, poorly fitted or top-dose-only effect; cell line not stated here; note: potency is the fitted concentration of half-maximal effect; % of control where 0% means no effect; nearly all actives have a fitted effect of over 65% in size
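PINK1 protein level read as immunofluorescence by microplate cytometer in a fixed, stained stable cell line after 24 h exposure to five compound concentrations, with CCCP as control.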
IL-2 act = activators of IL-2; IL-2 activation reporter assay, cell-based qHTS; stimulated with anti-CD3/CD4/CD28 beads; in transgenic mouse T cells; activation, % (series mostly up to about 46 µM); 0.065% of 360,000 active; in the data active = activation above about 50%; inconclusive = mostly about 30% to 49%; note: 0% is about no effect
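Unstimulated transgenic mouse T cells; 60-min compound exposure; bead-based TCR/CD4/CD28 stimulation; 18 h culture, 37 degrees C; dual fluorescence (EGFP, DsRed) plate cytometry.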
* = called active by the depositor; ? = inconclusive; / = not tested or not shown; [ ] = remark or other dose. Only some compounds are listed: those with a hit (about 0.58% of all), similar ones and a draw of the others. Unless noted, calls come from the whole dose curve; as a rule, active = well fitted curve in the direction sought with a large enough effect; inconclusive = small, poorly fitted or top-dose-only effect, or another doubt; inactive = no such curve, though single readings can be large; an effect the other way counts as inactive or inconclusive.

SMILES	PKM2 activator	B2AR arrestin	Epigenetic reg	PINK1 expr mod	IL-2 act
COc1cc(=O)n2c(c1C(=O)N(C)Cc1cscn1)CCN(C(=O)c1ccc(C)c(C)c1)CC2	/	/	/	1.1%	/
Cn1c(NC(=O)c2cccc(Cn3cc(Cl)cn3)c2)nc2ccccc21	0.5%	-0.2%	2.4%	11.2µM*	-1.9
CC(C)c1c(C(=O)N(C)Cc2cccc3ncccc23)cnn1-c1nccc(-c2ccco2)n1	/	/	/	-0.3%	/
COc1ccc(O)c(CN2CCOc3c(cc(-c4cccc(OC)n4)cc3OC)C2)c1	/	/	/	1.1%	/
Cc1ccc(C2C(C#N)=C(N)Oc3cc(N)ccc32)cc1 (centres undefined)	-5.9%[11.5 µM]	0.6%	/	6.6%	0.1
COc1ccccc1CCNc1ncnc2sc(C(=O)N3CCCC3)c(C)c12	/	/	/	0.3%	/
CCOc1ccc(/C=C/C(=O)Nc2ccc(OC)cc2[N+](=O)[O-])cc1	-0.4%	-0.9%	?	?	114.0*
COc1ccc2nc(NCc3ccccc3)[nH]c2c1	2.5%	-1.2%	-1.0%	15.8µM*	0.4
CCC(=O)NC(c1ccccc1OC)c1ccc2cccnc2c1O (centres undefined)	2.8%	?	3.55µM*	1.6%[38.3 µM]	-3.6
O=C(O)c1ccccc1-c1ccc(/C=C2\SC(=O)N(c3ccccc3)C2=O)o1	2.7%	-1.0%	/	-1.0%	-0.3
Cc1c(C)n(C)c2ccc(C(=O)NCCc3ccco3)cc12	/	0.3%	/	0.9%	1.0
CCOc1ccc(NC(=O)c2cc(SC)ccc2Cl)cc1	2.4%	-0.8%	1.5%	2.2%	-0.7
CS(=O)(=O)Nc1cccc(C2=NN(S(=O)(=O)c3ccccc3)C(c3ccco3)C2)c1 (centres undefined)	22.4µM*	0.0%	0.9%	0.1%	-3.2
CCCCn1cc(C(=O)c2cc(Br)ccc2O)cc(C#N)c1=O	-0.3%	-0.2%	-1.1%	17.8µM*	-2.3
COCCN1CCN(C(=O)c2cnn(-c3nccc(-c4cc5ccccc5o4)n3)c2C2CC2)CC1	/	/	/	-0.2%	/
Cc1ncc2c(c1CNC(=O)c1ccc3c(c1)OCO3)CCN(C(=O)c1ccoc1)C2	/	/	/	-1.1%	/
Cc1ccccc1-c1cc(C(=O)Nc2sc(C(=O)OC(C)C)c(C)c2C#N)c2ccccc2n1	-3.1%	-0.2%	-1.9%	12.6µM*	-1.7
Cc1csc(C(C)N(C)C(=O)c2cc(NC(=O)C3CCC3)c3c(c2)nc(-c2ccncc2)n3C)n1 (centres undefined)	/	/	/	0.1%	/
CCOC(=O)Cn1c(=NC(=O)c2ccc([N+](=O)[O-])s2)sc2ccccc21	-2.1%	-0.1%	?	25.1µM*	2.3
COCC1CCCN(Cc2ccc3c(c2)CN(C(=O)c2cc(-c4ccccc4)n[nH]2)CCO3)C1 (centres undefined)	/	/	/	5.3%	/
N#C/C(=C\c1c(Oc2ccc(Br)cc2)nc2ccccn2c1=O)c1nc2ccccc2s1	/	/	?	4.3%	/
Cc1ccccc1NC(=O)c1cc(C(=O)c2cc(Cl)ccc2O)cn(-c2ccccc2C)c1=O	3.9%	?	-1.3%	15.8µM*	1.1
Cn1cccc1/C=C1\SC(=O)N(c2ccc(O)cc2)C1=O	5.4%	-0.3%	?	10.3%	50.7*
Cc1ccccc1CN1CCN(Cc2ccccc2C(F)(F)F)CC1	-1.5%	0.1%	0.7%	10µM*	-3.1
CC(C)c1c(C#N)c(N)nc(SCC(=O)c2cc3ccccc3oc2=O)c1C#N	2.9%	-0.3%	15.9%	?	-1.3
SMILES	PKM2 activator	B2AR arrestin	Epigenetic reg	PINK1 expr mod	IL-2 act
COc1ccc(/C=C2\SC(=S)N(CCCC(=O)Nc3cc(C)on3)C2=O)cc1OC	3.1%	-0.4%	/	10µM*	17.4
COc1cc(/C=C/CN2CCOc3ccc(C(O)c4cccnc4)cc3C2)ccc1O (centres undefined)	/	/	/	0.5%	/
BrC(=C\c1ccccc1)/C=N/N1CCN(c2ccccn2)CC1	-8.2%	5.0%	22.4µM*	-1.6%	-5.7
CC(C)N(C(=O)[C@H]1C[C@H](CC(=O)NCC23CC4CC(CC(C4)C2)C3)C(=O)N2CCc3c([nH]c4ccc(Cl)cc34)[C@]12C)C(C)C	/	-0.1%	/	35.5µM*	-0.9
COc1ccc2cc(CN(C(=O)c3cc(C)nn3C)C3CC3)c(-c3ccc(Cl)cc3)nc2c1	/	/	/	1.0%	/
CCOC(=O)C1CCN(c2nc(N)c3c(N)nc(SCC(=O)O)cc3c2C#N)CC1	10µM*	0.1%	1.1%	0.9%	2.1
COc1cccc(/C=N/NC(=S)Nc2cccc(S(=O)(=O)N(C)C)c2)c1	-3.6%	17.8µM*	4.1%	0.0%	-4.1
CC(C)c1c(C(=O)NC(c2cccnc2)C(F)(F)F)cnn1-c1nccc(-c2cccs2)n1 (centres undefined)	/	/	/	-1.0%	/
CSc1nnc(CNC(=O)c2c(-c3ccccc3)noc2C)n1-c1ccc(F)cc1	/	/	/	0.7%	/
COc1ccc(-n2c(O)c(C=Nc3ccccc3)c3ccccc3c2=O)cc1	5.2%	0.5%	5.2%	1.5%	-0.5
CO[C@H]1[C@H](NC(=O)c2ccsc2)c2ccccc2C12CCN(Cc1cc(Cl)ccc1O)CC2	/	/	/	0.4%	/
CC[n+]1c(/C=C/Nc2ccccc2)oc2ccccc21	-8.5%	0.4%	15.8µM*	3.5%[38.3 µM]	0.9
CC(C)(O)C#Cc1ccc(C(=O)NCCN2Cc3ccccc3OC(c3ccccc3F)C2)o1 (centres undefined)	/	/	/	-0.9%	/
CC(=O)N1CCc2cc(S(=O)(=O)Nc3cccc(C(F)(F)F)c3)ccc21	25.1µM*	-1.7%	0.7%	4.2%	-2.4
CCn1ncc(C2=NOC(C(=O)NCc3ccc(OC)cc3)C2)c1C (centres undefined)	-9.5%	0.5%	-1.0%	?	-1.2
CCOC(=O)CC1C(=O)NCCN1c1nc2c(C)cccn2c(=O)c1/C=C1\SC(=S)N(CC(C)C)C1=O (centres undefined)	1.4%	-0.2%	7.94µM*	/	/
COc1ccc(NC(=O)CSc2nc(-c3cccs3)cc(C(F)(F)F)c2C#N)cc1	/	/	?	6.5%	/
Cc1cc(C(=O)CSc2nc3ccc(Cl)cc3[nH]2)c(C)n1C	15.8µM*	0.2%	1.6%	11.6%[38.3 µM]	-0.7
CN(CCO)C(=O)c1cn(C2CCN(Cc3cccc(C(F)(F)F)c3)CC2)nn1	/	/	/	0.9%	/
CCCCNc1ccc2c3c(cccc13)C(=O)N(CCCC)C2=O	-6.2%	-1.1%	3.16µM*	?	9.8
Cc1cnc(-n2ncc(C(=O)NCc3ccncc3)c2C2CC2)nc1-c1cccs1	/	/	/	0.9%	/
O=C(NCC1Cc2cccc(-c3nccs3)c2O1)c1ccnc(Cl)c1 (centres undefined)	/	/	/	1.1%	/
O=C(N/N=C/c1ccc([N+](=O)[O-])o1)C(O)c1ccccc1 (centres undefined)	0.2%	0.0%	0.0%	44.7µM*	0.0
O=C(c1cccnc1)C1CCCN(Cc2ccc3c(c2)CN(C(=O)c2cnccn2)CCO3)C1 (centres undefined)	/	/	/	0.1%	/
O=c1c(Cl)c2oc3ccccc3nc-2c2ccccc12	-0.9%	-1.2%	22.4µM*	?	21.9
Cc1ccc(NC(=O)C(Nc2ccccc2)c2ccccc2)cc1 (centres undefined)	1.4%	9.5%	0.0%	3.9%	0.2

Source: PubChem BioAssay (National Center for Advancing Translational Sciences (NCATS))
